NS3h inh CB: blocks HCV NS3 helicase binding to DNA; NS3h Cy5-dT15 DNA binding, fluorescence polarization; inhibition, % at 100 µM; 16,000 compounds, 1.6% hits; AID 687043;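 active = inhibition above the average over every tested compound plus 3 SD, cut at about 40% in these data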
Cy5 interf NS3h: counter-screen for HCV NS3 helicase inhibitors: fluorescence interference; Cy5-dT15 DNA with NS3h; actives lie on both sides; signal over control mean, under 1 quenches; fluorescence interference ratio at 100 µM; 16,000 compounds, 6% hits; AID 720488;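 active = compound fluorescence over control fluorescence at most 0.8, a quencher, or at least a set upper limit, an enhancer; inactive = ratio between 0.8 and the set upper limit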
Active calls of the source: *. In the library only some 7.6% were active in any assay of this set; here they are far more common.

SMILES | NS3h inh CB | Cy5 interf NS3h
Cc1ccc(C(=O)N/C(=C\c2cccc(Oc3ccccc3)c2)C(=O)NCCN2CCOCC2)cc1 | 15 | 0.95
CCOc1ccccc1NC(=O)CN(c1cc(OC)ccc1OC)S(C)(=O)=O | 8 | 0.91
COc1ccc(-n2nc3cc(C)c(NC(=O)c4ccco4)cc3n2)cc1 | 24 | 1.1
CCCC(=O)c1ccc(N2CCN(C(=O)CCC)CC2)c(F)c1 | 14 | 0.75*
Cc1c(Cl)cccc1-c1ccc(C(=O)Nc2ccc3c4c(cccc24)CC3)o1 | 11 | 1.1
CC(C)C(=O)Nc1ccc(N2CCOCC2)cc1 | -2 | 1
Cc1nc2cc(-c3ccco3)[nH]n2c(=O)c1C | 9 | 0.77*
CCCC(=O)NC(c1ccc(C)cc1)c1c(O)ccc2ccccc12 (stereo not drawn) | -4 | 1.2
CC(=O)c1ccc(-n2c(C)ccc2C)cc1 | 0 | 1.1
COc1cc(-c2noc(-c3ccc(F)cc3)n2)cc(OC)c1OC | -3 | 1
COC(=O)c1ccc(-n2ncnc2-c2ccc(OCc3ccccc3)c(OC)c2)cc1 | 4 | 0.9
COC(=O)c1cccc(-c2ccc(/C=C3/C(=O)NN(c4cccc(Cl)c4)C3=O)o2)c1 | 12 | 0.77*
C=COCCNC(=O)C(=O)Nc1ccc(CC)cc1 | 1 | 1
NC1=NC(=O)/C(=C\c2ccccc2Cl)S1 | 8 | 1.1
CCN(CC)c1ccc(/C=N\N2C(=O)c3ccccc3C2=O)cc1 | 7 | 1.2*
O=C(c1ccccc1O)N1N=C(c2ccc(Br)cc2)CC1(O)C(F)(F)F (stereo not drawn) | 5 | 0.92
O=C1OC(c2ccc(F)cc2)=N/C1=C\c1ccc(Cl)cc1 | 0 | 1.1
COc1ccc(C)cc1NC(=O)c1cccnc1 | -9 | 1.1
C=CCc1ccccc1OCCOc1ccc(/C=C2/SC(=S)N(C)C2=O)cc1 | -2 | 0.99
CN(C)c1ccc(/C=N\N2C(=O)/C(=C/c3ccc(N(C)C)cc3)SC2=S)cc1 | -5 | 0.97
CCOc1ccc(-c2cc(C)n3nc(C(=O)Nc4cc(OC)c(Cl)cc4OC)cc3n2)cc1 | -9 | 1.1
COc1cc(/C=C2\C(=O)NC(=O)N(c3ccc(C)cc3)C2=O)ccc1OCc1ccccc1 | 9 | 1.1
O=C1NC(=O)C(=Cc2ccc(OCc3cccc4ccccc34)cc2)C(=O)N1 | 3 | 0.93
COc1ccccc1-n1cnc2cc(Nc3nnc(C)c4ccccc34)ccc21 | -2 | 0.93
Cc1ccc(C(=O)c2c(C)oc3ccc(O)cc23)cc1 | 13 | 0.87
SMILES | NS3h inh CB | Cy5 interf NS3h
COc1ccc(OC)c(C(=O)c2c(C)oc3ccc(O)cc23)c1 | 10 | 0.97
O=C(Nc1c(C(=O)N2CCOCC2)cnn1-c1ccccc1)c1ccccc1 | -2 | 1
CCOC(=O)CCC(=O)Nc1cc(-c2ccc(F)cc2)[nH]n1 | -10 | 0.93
COc1ccc(S(=O)(=O)N(CC(=O)Nc2ccc(C(C)=O)cc2)c2ccc(C)cc2)cc1OC | 10 | 0.91
CN(C)c1ccc(C(=O)N2CCN(c3ccc(F)cc3)CC2)cc1 | 9 | 0.75*
O=C(CSCc1ccc(Cl)cc1)Nc1ccc(C(=O)Nc2nccs2)cc1 | -7 | 1
Cc1ccc(OCC(=O)Nc2ccc(Cl)cn2)c(C)c1 | 14 | 1
O=C1NC(=S)S/C1=C\c1cc(Cl)c(OCc2ccccc2)c(Cl)c1 | 5 | 1
CC(C)(C)c1ccc(/C=N\N=C2\NC(=O)C(CC(=O)O)S2)cc1 (stereo not drawn) | 0 | 1
COc1ccccc1NC(=O)CN(c1ccc(C)cc1)S(=O)(=O)c1ccc(SC)cc1 | 20 | 0.69*
CCN1C(=O)/C(=C\c2cccc(OCCOc3cccc(OC)c3)c2)SC1=S | 7 | 1
C=CCOc1ccc(/C=C2\SC(=S)N(c3ccc([N+](=O)[O-])cc3)C2=O)cc1OC | 4 | 1
COc1ccc(C2CC(C(F)(F)F)n3ncc(C(=O)Nc4cccc(C(C)O)c4)c3N2)cc1OC (stereo not drawn) | 8 | 0.7*
COc1cc(C(=O)Nc2ccc(NC(C)=O)cc2)c([N+](=O)[O-])cc1OC | 10 | 1
CCOc1ccccc1NC(=O)c1c(NC(=O)C(C)(C)C)sc2c1CCCCC2 | 0 | 1.1
NC(=S)N/N=C\c1cc2c(cc1[N+](=O)[O-])OCO2 | 10 | 0.79*
Cc1ccc(C)c(OCCCCN2CCCC2)c1C | 0 | 0.72*
O=C(Nc1ccc(S(=O)(=O)N2CCCCCC2)cc1)c1ccc(F)cc1 | 2 | 0.86
C=CCOc1c(I)cc(C=C2C(=O)NC(=S)NC2=O)cc1OCC | 22 | 0.71*
N#Cc1ccccc1OCC(=O)N/N=C\C=C\c1ccc([N+](=O)[O-])cc1 | 26 | 0.58*
O=C1/C(=C\c2ccc(-c3ccccc3Cl)o2)SC(=S)N1Cc1ccccc1 | 1 | 1
O=C(O/C(=C/c1nccn1Cc1ccc(Cl)cc1)c1ccccc1)c1ccccc1 | 6 | 1.2*
N/N=C(/c1ccccc1)C12CN3CN(CN(C3)C1)C2 | 8 | 1.2
COc1ccc(N(CC(=O)NCC(C)C)S(=O)(=O)c2ccc(C)cc2)cc1 | 4 | 1
CC(Oc1ccc(Br)cc1)C(=O)N/N=C\c1ccccc1O (stereo not drawn) | 4 | 1
SMILES | NS3h inh CB | Cy5 interf NS3h
O=C1OC(c2ccccc2)=C/C1=C/c1ccc(-c2ccc([N+](=O)[O-])cc2)o1 | 12 | 0.8*
NC(=O)C(=O)NCc1ccc(Cl)cc1 | 3 | 0.65*
CCN(CC)c1ccc(-n2c(O)c(C=C3C=Nc4ccccc43)sc2=S)cc1 | 20 | 1.1
CCCS(=O)(=O)c1c(S(=O)(=O)CCC)c2c(N)cccn2c1C(=O)c1ccc(OC)cc1 | 18 | 0.66*
Cc1ccc(S(=O)(=O)N=C(N)c2ccc(F)cc2)cc1 | 4 | 0.93
COCP(=O)(c1ccccc1)c1ccccc1 | -9 | 0.91
CC1CCN(S(=O)(=O)c2ccc(NC(=O)c3ccc(-c4ccccc4)cc3)cc2)CC1 | -54 | 1.4*
CCN(CC)c1ccc(/C=C2\C(=O)NC(=O)N(c3ccccc3OC)C2=O)cc1 | 4 | 1.1
Cc1cc(=O)[nH]c(SCCOc2ccccc2C)n1 | 7 | 0.99
Clc1ccccc1-c1nc(-c2cccnc2)no1 | -16 | 1.2*
CCOC(=O)c1[nH]c(=O)[nH]c1CSc1nnc(C)c(=O)[nH]1 | -6 | 1
Oc1ccccc1-c1nc(-c2ccccc2)c(-c2cccs2)[nH]1 | 12 | 0.95
CC(NC(=O)c1ccc(Br)cc1)c1ccccc1 (stereo not drawn) | 12 | 0.79*
CC1CC(Nc2ccccc2)c2ccccc2N1C(=O)c1ccc(Cl)cc1Cl (stereo not drawn) | 12 | 0.62*
O=C(OCc1ccccc1)Sc1nnc(-c2ccc(Br)cc2)o1 | 14 | 0.78*
CCOc1ccc(S(=O)(=O)N(CC(=O)NC)c2ccc(C)cc2)cc1 | 0 | 1.2*
COc1ccc(-c2cccc(=O)o2)cc1 | 5 | 0.94
O=C(/C=C/c1cn(-c2ccccc2)nc1-c1cccs1)c1cccs1 | 0 | 1
O=C1NC(=S)S/C1=C/c1ccc(-c2ccc([N+](=O)[O-])cc2Br)o1 | 32 | 0.99
CCN(CC)c1ccc(/C=N/NC(N)=O)cc1 | 5 | 1.1

From PubChem
